Assay results from PubChem BioAssay AID463212 (Sanford-Burnham Center for Chemical Genomics, 2010).
Where “and” joins values, the source holds several entries; their conditions need not be identical. Equal entries are not always repeated. Hit rate of the full screen: of about 330,000 compounds, about 4,400 (1.3%) were called active. Shown is part of a subset that was picked to be rich in actives. A number with no mark means an inactive call.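 How the source made its calls: active means growth inhibition of the mutant yeast at or above 50%; inactive means the rest.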

Experiment: growth inhibitors of tim23-1 mutant yeast, primary screen, luminescence, uHTS (AID 463212);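 further: temperature-sensitive mutant grown at 25 °C; plate controls were DMSO-treated mutant yeast for no effect and medium wells lacking yeast for full effect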
Conditions: S. cerevisiae tim23-1 growth, BacTiter-Glo luminescence, 24 h; at 20 µM; active compounds read high

Structure (SMILES) | inhibition
Cc1cc(O)c(C(=O)/C=C/c2c(F)c(F)c(F)c(F)c2F)c(=O)o1 | 19.1%
COc1ccc(C(=O)O)cc1S(=O)(=O)NCc1cccnc1 | -0.937%
CC(=O)NC(Cc1ccccc1)C(=O)NC1CCN(c2ncccc2[N+](=O)[O-])CC1 (stereo unspecified) | 10.9%
Cn1cccc1C(=O)OCC(=O)c1ccc(Br)s1 | 15.9%
COc1ccc(/C=C2/C(=O)N(c3ccccc3)N=C2C)c(OC)c1 | 52.9% (active)
O=C(c1cc(-c2ccc(O)cc2)on1)N1CCOCC1 | 12.7%
O=C(O)c1cccc(NC(=S)N/N=C/c2c[nH]c3ccccc23)c1 | 7.37%
Cc1ccsc1C(=O)NNC(=O)COc1ccc(Br)cc1 | -6.92%
CCN(CC)c1ccc(NC(=O)C2CCC(CNc3c(N4CCCC4)c(=O)c3=O)CC2)c(C)c1 (stereo unspecified) | 2.65%
CC1Sc2ccc(C(=O)NCc3ccccc3Cl)cc2NC1=O (stereo unspecified) | 9.69%
COc1ccc(-c2n[nH]c(C)c2-c2ccccc2OC)c(O)c1 | 38.9%
CCCCc1nccn1CCn1ccnc1CCCC | 2.76%
Oc1ccccc1CNc1ncc(Br)cc1Br | 45.5%
COc1ccc(C(=O)Nc2cccc(NC(=O)c3ccc(OC)cc3OC)n2)c(OC)c1 | -26.2%
CC(C)S(=O)(=O)c1csc(NC(=O)Nc2ccc(Cl)cc2)c1Cl | 22.2%
O=C(Oc1c(-c2ccco2)oc2ccccc2c1=O)c1cccnc1 | 51.2% (active)
Cc1ccccc1NC(=O)COc1cccc2c1CCNC2=O | 12.3%
O=S(=O)(Nc1ccc(-c2ccc(N3CCOCC3)nn2)cc1)c1cc(Cl)ccc1Cl | 36%
CC(=O)C1=C(C)NC(C)=C(C(C)=O)C1c1cn(-c2ccccc2)nc1-c1cccs1 | 29.1%
O=C1NC(Cc2ccc(O)cc2)c2nc3ccc(Cl)cc3c(=O)n2-c2ccccc21 (stereo unspecified) | 15%
COC(=O)[C@@]1(C)[C@H]2C(=O)N(Cc3ccccc3)C(=O)[C@H]2[C@H]2CN=C(SCC3CC3)N21 | 28.2%
CC(C)C[C@H](NC(=O)NCCc1ccc(Cl)cc1)C(=O)O | 9.43%
COc1ccc(C(=O)COC(=O)c2ccc3ccccc3n2)cc1 | 40.7%
COC(=O)c1ccc2c(C(C)(C)O)c(C(C)(C)O)[nH]c2c1 | 5.76%

Structure (SMILES) | inhibition
COC(=O)c1cccc(N(C(=O)CNC(=O)c2cccs2)C(C(=O)NCC2CCCO2)c2ccc(OC)c(OC)c2)c1 (stereo unspecified) | 0.773%
Cc1ccc(C)c(OCc2cc(C(=O)N3CCN(c4cnccn4)CC3)no2)c1 | 23.9%
Cc1ccc(-c2ccc(/C=N/NC(=O)CN3CCOCC3)o2)cc1[N+](=O)[O-] | 55.9% (active)
CCOC(=O)Cc1ncccc1C(=O)Nc1ccc(OC)cc1 | -4.31%
COc1ccc(NC(=O)NNC(=O)COc2cc(C)c(Cl)c(C)c2)c(OC)c1 | -17.4%
CN(C)/C=C(/C(=O)c1ccccc1Cl)S(C)(=O)=O | 8.01%
N/C(=N\OC(=O)c1cc(-c2ccccc2)nc2ccccc12)c1ccncc1 | 79.2% (active)
Oc1ccc2ccccc2c1C=Nc1ccccc1 | 53.2% (active)
COc1ccccc1NC(=O)c1ccc(N2CC3CC(C2)c2cccc(=O)n2C3)c(NC(=O)c2cccnc2)c1 (stereo unspecified) | -0.075%
Cc1ccc(OC(=O)c2cncc(Br)c2)c(C)c1 | 14.1%
CCOc1cc(/C=N/Nc2cc(C)nc3ccc(C)cc23)ccc1O | 37.3%
Cc1ccccc1OCC(=O)Nc1ccc(N2CCN(C(=O)C(C)C)CC2)c(Cl)c1 | 52.8% (active)
COc1ccc(C)cc1NC(=O)CSc1nnc(CC(=O)Nc2ccccc2F)n1C | 3.22%
CC(=O)N/C(=C/c1ccc(OC(F)F)cc1)C(=O)O | 0.72%
CC(=O)C[C@@H](O)CC(=O)[C@H]1OC(=O)CCCCCCc2ccccc21 | 12.8%
Cc1nn(C)c(C)c1CN(C(=O)CCc1nnc(Cc2c[nH]c3ccccc23)o1)C(C)C | 20.5%
O=C(c1ccco1)N1CCN(C(=O)c2cc(-c3ccccc3F)no2)CC1 | 19.6%
COc1ccc(C(=O)Nc2ccccc2C(=O)N/N=C/c2ccccc2OC)cc1 | 78.3% (active)
CSc1ccc(S(=O)(=O)N2CCC(C(=O)NCc3ccncc3)CC2)cc1 | 0.185%
O=C(N/N=C/c1cccc2cccnc12)[C@H]1C[C@@H]1c1ccccc1 | 18.6%
Cc1ccc(NNC(=O)c2c(F)cccc2Cl)cc1Cl | 44.2%
O=C(c1ccco1)N1CCN(C(=O)C2CCCN(S(=O)(=O)c3cccc4nsnc34)C2)CC1 (stereo unspecified) | 9.26%
CCCn1nc(C(=O)NNC(=O)CCOc2ccccc2OCC)c2ccccc2c1=O | -4.04%
CCOC(=O)c1c(NC(C)=O)sc2c(O)c(Br)ccc12 | 20.3%

Structure (SMILES) | inhibition
Cc1ccc2cc3cc(C(=O)N4CCCCCC4)oc3nc2c1 | 53.8% (active)
O=C1C(=O)N(CC2COc3ccccc3O2)c2ccccc21 (stereo unspecified) | 72.4% (active)
CN1C(=O)/C(=C\c2cc(Br)cs2)c2ccccc21 | 24.9%
CC(C)(C)OC(=O)NCCCC1=CC2=CC(=O)C(C)(OC(=O)c3ccco3)C(=O)C2=CO1 (stereo unspecified) | 13.3%
Oc1ccc(/C=N/Nc2ccc(C(F)(F)F)cn2)cc1O | 16.3%
Cc1nn(CC(=O)N2CCCCC2)c(=O)c2nn(-c3ccccc3)c(C)c12 | 5.69%
CCOc1ccc(CCNC(=O)COC(=O)CCS(=O)(=O)c2ccc(C)cc2)cc1OCC | 8.24%
Cc1ccc(C(=O)O/N=C(\N)c2ccccn2)cc1Cl | 6.93%
Cc1cc(C)cc(OCC(=O)Nc2cc(NC(=O)COc3cc(C)cc(C)c3)cc(C(=O)O)c2)c1 | 1.96%
CCOc1ccc(CCNC(=O)CCc2nnc3ccc(N4CCCC4)nn23)cc1OCC | 10.2%
O=C(c1cc(-c2cccc(O)c2)on1)N1CCc2ccccc2C1 | 50.3% (active)
CC(=NCc1ccco1)C1=C(O)c2ccccc2C1=O | 50.3% (active)
Cc1ccc2nc(Nc3ccccc3)cc(C)c2c1 | 57.6% (active)
c1ccc(-c2nc(NCc3ccco3)c3ccccc3n2)cc1 | 53% (active)
CCOc1ccccc1/C=c1\sc2nc(-c3ccco3)nn2c1=O | 52.2% (active)
C=CCn1c(P(C)(=O)O)nc2ccccc21 | 5.79% and -9.61%
Cc1ccc(Oc2nc(-c3ccccn3)nc3ccccc23)cc1 | 63.6% (active)
COc1ccc2[nH]c(C(=O)N/N=C/c3cc(OC)c(OC)c(OC)c3)cc2c1 | 20.6%
COc1ccc(CNC(=O)c2cc(=O)c3c(C)cc(C)cc3o2)cc1 | 28.5%
O=C(N/N=C/c1cccnc1)c1ccc(NC(=O)c2ccc(F)cc2)cc1 | 4.04%
CCOc1cc(NC(=O)c2ccccc2C(=O)O)c(OCC)cc1NC(=O)c1ccccc1F | 53% (active)
O=C(c1[nH]ncc1-c1ccc(Cl)cc1)C1CO1 (stereo unspecified) | 43.9%
CNC(=O)COc1ccc(S(=O)(=O)Nc2ccccc2)cc1 | 8.77%
O=S(=O)(c1ccccc1)c1nc(Cc2ccccc2)oc1N1CCOCC1 | 7.56%

Structure (SMILES) | inhibition
CC(C)(C)c1ccc(C(=O)NNC(=O)Cc2ccccc2)cc1 | 8.91%
Cc1cc(C)cc(NC(=O)C2CCCN2S(=O)(=O)c2cccc3cccnc23)c1 (stereo unspecified) | 47.9%
Clc1ccc(C2CC(c3cccs3)n3ncnc3N2)cc1Cl (stereo unspecified) | 50.5% (active)
COc1ccc(C(C[N+](=O)[O-])n2nc(C)cc2C)cc1 (stereo unspecified) | 84.7% (active)
COc1cc(/C=C/C(=O)OCC(=O)NCCCc2ccccc2)ccc1O | 16.5%
Cc1cc2c(cc1C)N(C(=O)CN1C(=O)c3ccccc3C1=O)C(C)(C)c1ssc(=S)c1-2 | 30.3%
CN(CC(=O)Nc1ccccc1C(F)(F)F)C(=O)Cc1ccccc1F | 14.9%
CC(=O)Nc1ccc(Nc2cc(C)nc(Nc3ccc(NC(C)=O)cc3)n2)cc1 | 8.84%
CCCCN(CCCC)CC(O)Cn1c2ccccc2c(=O)c2ccccc21 (stereo unspecified) | 5.18%
CCn1c(CSc2nncn2-c2ccc(OC)cc2)nc2cc(S(=O)(=O)N(C)C)ccc21 | 8.84%
CC(C)Cc1ccc(C(C)C(=N)N)cc1 (stereo unspecified) | 3.35%
O=C(Nc1nnc(CCOCCOCCc2nnc(NC(=O)c3ccco3)s2)s1)c1ccco1 | -4.68%
O=C(/C=C/c1ccc(Cl)c([N+](=O)[O-])c1)c1cccnc1 | 80.7% (active)
Cc1cc(Nc2ccccc2)n(C(=O)c2ccc(N)cc2)n1 | 57.6% (active)
Cc1ccccc1CSc1nnc(Cn2c(=O)sc3ccccc32)n1C | 18.7%
COc1ccc(-n2c(SCC(=O)Nc3ccc4c(c3)OCO4)nnc2C(C)N2CCCCC2)cc1 (stereo unspecified) | 0.001%
O=C(CCc1ccccc1)NNC(=O)COc1ccc(Cl)cc1 | 7.58%
O=C(C[C@H]1C(=O)N(c2ccc(F)c(F)c2)C[C@@H]1Cc1ccccc1)Nc1ccccc1 | 13.5%
COc1ccc2c(c1)O/C(=C\c1ccccc1O)C2=O | 0.978%
O=C(Nc1ccc(N2CCOCC2)nc1)c1c(F)cccc1F | -3.3%
CC(CC(=O)N1CCN(c2ccccc2)CC1)S(=O)(=O)c1ccc2c(c1)NC(=O)CS2 (stereo unspecified) | -6.88%
CN(c1ccc(OCC(=O)O)cc1)S(=O)(=O)c1ccc2ccccc2c1 | 3.8%
Cc1cc(NC(=O)CSC2=NS(=O)(=O)c3cc(Cl)ccc3N2)no1 | 11.8%
COc1ccc(/C=N/N(C)C2=NS(=O)(=O)c3ccccc32)cc1OC | 1.27%
